The results in this text go back to PubChem BioAssay AID1851 (National Center for Advancing Translational Sciences (NCATS), 2009).

In all, about 16,000 compounds went through this assay and about 4,000 (25%) were called active. Not shown: some 26% with an inconclusive outcome. The call rests on the fitted dose curve; in most records, active means well fitted curve in the direction sought with a large enough effect; inconclusive means small, poorly fitted or top-dose-only effect, or effect the other way; inactive means no such curve, though single readings can be large or run the other way. These entries were drawn from the full list.
On the % scale 0 is the no-effect control and ±100 the full control effect.

Cytochrome P450 2C9 (Homo sapiens), sequence (P11712 whole entry, looked up): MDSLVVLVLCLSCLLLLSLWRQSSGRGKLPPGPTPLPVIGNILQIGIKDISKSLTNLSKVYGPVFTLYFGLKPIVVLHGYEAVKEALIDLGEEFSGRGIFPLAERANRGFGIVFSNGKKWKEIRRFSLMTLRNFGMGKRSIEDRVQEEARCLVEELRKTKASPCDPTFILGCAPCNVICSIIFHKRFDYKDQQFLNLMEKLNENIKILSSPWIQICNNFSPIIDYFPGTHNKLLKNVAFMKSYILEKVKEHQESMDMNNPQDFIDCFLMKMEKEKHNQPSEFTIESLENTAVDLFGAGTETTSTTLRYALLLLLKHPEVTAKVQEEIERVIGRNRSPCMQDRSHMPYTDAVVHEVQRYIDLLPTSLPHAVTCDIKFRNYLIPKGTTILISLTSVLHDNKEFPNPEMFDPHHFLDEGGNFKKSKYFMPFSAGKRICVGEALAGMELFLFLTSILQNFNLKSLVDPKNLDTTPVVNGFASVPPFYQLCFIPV

The test has as its target Cytochrome P450 2C9 (Homo sapiens) (UniProt P11712). Description: Cytochrome panel assay with activity outcomes. Particulars: recombinant CYP, pro-luciferin dealkylation, luminescence, p450-cyp2c9; series mostly up to 57.1 µM.
In the case of `CCNc1ncc2nc(-c3ccccc3)c(=O)n(CCC#N)c2n1`, the AC50 result is “inactive”.
Same read-out and setting: with `CCOC(=O)c1c(NC(=O)c2ccc(N3CCOCC3)c([N+](=O)[O-])c2)sc(C)c1C` the entry was “inactive”.
Same read-out and setting: with `CC(C)OC(=O)C1=C2SCC(=O)N2C(N)=C(C#N)C1` the figure was 8.91 µM (active); with `COc1cc(OC)c2c(c1Cl)O[C@@]1(C2=O)[C@H](C)CC(=O)C[C@@H]1OC`, “inactive”.
Still for that read-out and setting: then `O=C(c1ccc(Cl)c(Cl)c1)c1cc(-c2ccccn2)c(N2CCOCC2)s1`, with 5.01 µM (active).
With `COc1ccccc1-c1ccc2ncnc(NCCN3CCOCC3)c2c1`, the activity, negative = inhibition is -10.8% [at 2.29 µM] (inactive).
For `NC(N)=[N+]1CCc2ccccc2C1`, the AC50 entry is “inactive”.
The same measure, in the same setting: then `CNCCc1ccccn1`, with “inactive”.
Turning to `Cc1cnc(CNc2ncncc2-c2ccc(C(=O)N(C)C)cc2)cn1`, the activity, negative = inhibition is 26.6% [at 2.29 µM] (inactive).
On to `COc1ccccc1-c1ccc2ncnc(N3CCN(C)CC3)c2c1`, for which the activity, negative = inhibition was 1.65% [at 2.29 µM] (inactive).
For `CCNc1ncc2nc(-c3cc(F)cc(F)c3)c(=O)n(C[C@H]3CCCO3)c2n1`, the AC50 result was “inactive”.
Same read-out and setting: then `CCc1c2c(nc3c(C(C)C)cccc13)-c1cccc(=O)n1C2`, with 15.8 µM (active).
With `C#CCCCO/N=C1/C[C@@H](O)[C@@H](O)[C@@H]2[C@@H]3C(=O)N([C@@H](C)c4ccccc4)C(=O)[C@H]3CC[C@H]12`, the activity, negative = inhibition is -17.4% [at 11.4 µM] (inactive).
Still for that read-out and setting: then `C#CCCCO/N=C1/C[C@@H](O)[C@@H](O)[C@@H]2[C@@H]3C(=O)N(C4CCCCC4)C(=O)[C@H]3CC[C@@H]12`, with -15% [at 11.4 µM] (inactive).
As for `COc1ccccc1CN1CCCC2(CCN(C(=O)c3cccn3C)CC2)C1`, the AC50 entry is “inactive”.
Still for that read-out and setting: with `C[N+]1(C)C[C@@H](O)C[C@@H]1C(=O)[O-]` the entry was “inactive”.
Take `CCOC(=O)N1CCN(C(=O)c2ccc3nc(SCc4ccc(F)cc4)n(C)c3c2)CC1`: the AC50 was 1.58 µM (active).
Still for that read-out and setting: then `COc1ccc(NC(=O)C(c2ccc(OC)cc2)N(C)C(=O)CNC(C)=O)cc1` (stereo not given), with “inactive”; and `COc1ccc(-n2c(=O)c(-c3cn(C)c4ccccc34)nc3cnc(OC)nc32)cc1`, with “inactive”.
Same read-out and setting: with `CCOc1ccc(C(=O)Nc2ccc(Cl)cn2)cc1Cl` the entry was “inactive”; with `COc1ccc(-c2nc3cnc(N4CCNCC4)nc3n(Cc3cccc(OC)c3)c2=O)cc1`, 25.1 µM (active).
For `O=C(c1ccccc1)c1cc(F)c(N2CCOCC2)cc1Cl`, the AC50 result is “inactive”.
Same read-out and setting: then `C/C(CCC(=O)OC[C@@H]1O[C@H](C#Cc2ccccc2)C=C[C@@H]1Oc1ccc(C)cc1)=N/O[C@@H](C)c1cn([C@H](CO)Cc2ccccc2)nn1`, with 3.16 µM (active); and `CN(CCc1ccc(Cl)c(Cl)c1)CCN1CCCCCC1`, with “inactive”.
On to `O=C(Nc1ccnc(-c2cccnc2)n1)c1cccc(Cl)c1Cl`, for which the AC50 is 3.98 µM (active).
Still for that read-out and setting: with `COc1ccc(-c2nc(-c3ccccc3)c(-c3cc([N+](=O)[O-])ccc3C)[nH]2)cc1O` the figure was 10 µM (active); with `CCNc1ncc2nc(-c3ccc(OC)cc3)c(=O)n(CCOC)c2n1`, “inactive”.

Broadly, the AC50 is the concentration giving half of the maximal activity seen.
